DUSP3 inh: VHR1 phosphatase inhibitors, primary screen, biochemical, absorbance, uHTS. Dual specificity protein phosphatase 3 (Homo sapiens), P51452. recombinant VHR phosphatase, pNPP absorbance. inhibition, % at 13.3 µM. 0.52% of 290,000 active. AID 1654, 2009; in the data active means inhibition above about 50%
Target sequence (P51452 whole entry, looked up): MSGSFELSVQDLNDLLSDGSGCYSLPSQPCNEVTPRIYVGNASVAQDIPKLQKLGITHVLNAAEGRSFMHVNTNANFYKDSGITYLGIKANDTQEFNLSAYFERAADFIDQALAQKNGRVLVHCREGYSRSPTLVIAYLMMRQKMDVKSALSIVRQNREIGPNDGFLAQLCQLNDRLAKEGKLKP
PriA SSB inh: inhibitors of Klebsiella pneumoniae PriA binding to SSB C-terminal tail, primary screen, biochemical, AlphaScreen | PriA–SSB C-terminal tail interaction (Klebsiella pneumoniae) | AlphaScreen SSBct-PriA binding, biotinylated peptide | inhibition, % at 33 µM | 0.6% of 430,000 active; in the data active means inhibition mostly above about 37%, no sharp cut-off; inactive means mostly below about 20%;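 further: plate controls were negative control peptide for no effect and reference peptide for full effect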
TcdB GH inh: TcdB glycohydrolase inhibitors, primary screen, biochemical, single point, plate reader; Toxin B (Clostridioides difficile), P18177; TcdB glycohydrolase enzymatic assay; inhibition, % at 9.99 µM; 0.24% of 350,000 active; AID 652162, 2013; in the data active means inhibition above about 10%
CCHF vOTU inh: CCHFV vOTU protease inhibitors, primary screen, biochemical, Pep-AMC substrate, fluorescence; inhibition, % at 11.5 µM; 0.55% of 370,000 active; in the data active means inhibition above about 30%; further: 0% = vehicle wells with enzyme and 100% = no enzyme wells
SARS 3CLpro inh: SARS-CoV 3CLpro protease inhibitors, primary screen, biochemical, quenched FRET | 0.14% of 290,000 active | recombinant SARS-CoV 3CLpro, quenched FRET peptide cleavage | inhibition, % at 6 µM | Replicase polyprotein 1ab (Severe acute respiratory syndrome coronavirus), P0C6X7; in the data active means inhibition above about 12%
Vc quorum ag: inducers of Vibrio cholerae quorum light production without autoinducers, primary screen, BH1578 luxS cqsA deficient, single point | V. cholerae BH1578 lux reporter, luminescence, 6 h | activation, % at 18.7 µM | 0.16% of 350,000 active; in the data active means activation mostly above about 9.7%, no sharp cut-off
An asterisk follows results filed as active; i = inactive; · = no result given; + = active, no number; ! = repeats disagree. The list is not random: actives were taken first. Their share in the collection is about 1.3%.

SMILES	DUSP3 inh	PriA SSB inh	TcdB GH inh	CCHF vOTU inh	SARS 3CLpro inh	Vc quorum ag
N#Cc1sc2nc(C3CC3)cc(-c3ccccc3)c2c1N	13	-15	2	-1	4	-1
O=C(CSc1ccc(-c2ccccn2)nn1)NC1CCCCC1	2	72*!	2	2	0	i
CC(C)C[C@H](NC(=O)c1nc[nH]c1C(=O)N[C@@H](CCCCN)C(=O)OC(C)(C)C)C(=O)OC(C)(C)C	·	-16	·	·	·	2
O=C(CSc1ccc(-c2cccs2)nn1)NCCc1ccccc1	-4	-3	0	-1	-3	0
COc1ccccc1CNC(=O)CN(c1ccc(C)cc1)S(=O)(=O)c1c(C)n[nH]c1C	14	-18	31*	-2	1	0
CC1CN(c2ncnc3c2cnn3CCNC(=O)c2c(F)cccc2Cl)CC(C)O1 (stereo not drawn)	·	-10	·	·	·	·
Cc1cc2cc(CNS(=O)(=O)N(C)C)ccc2[nH]1	8	46*!	1	2	-5	-1
COc1ccc(-n2ncc3c2CC(C)(C)CC3NC(=O)CCN2CCCCC2=O)cc1 (stereo not drawn)	2	-6	2	3	7	-1
COc1ccccc1N=Nc1ccc(N)c(C)c1	·	73*	2	22	4	i
O=C(CCn1cnc2ccccc21)N/N=C/c1ccc(O)cc1	-1	·	14*	-11	3	0
COc1ccc(OCc2nc(C#N)c(N3CCCCCC3)o2)cc1	·	102*	·	·	·	·
CCOC(=O)CSc1ccc2nnc(-c3ccccn3)n2n1	·	90*	·	·	·	·
C/C(=N\NC(=O)c1nnn(-c2nonc2N)c1CN(C)c1ccccc1)c1ccccc1O	2	·	1	9	11	i
Cc1sc2nc(SCC(=O)NC[C@H]3CCCO3)n(Cc3ccco3)c(=O)c2c1C	·	-9	·	·	·	·
O=C(NCC1CCCO1)c1coc2nc3ccccc3nc12 (stereo not drawn)	10	1	·	-88	4	+
Cc1cccn2c(=O)c(/C=C(\C#N)C(=O)NCc3ccco3)c(N3CCCC(C)C3)nc12 (stereo not drawn)	55*	-3	1	4	1	0
COc1ccc(-c2cc(-c3ccccc3)nc(NN)n2)cc1OC	54*	-4	0	0	-2	1
O=C(NC(=S)NCc1ccco1)c1ccc(Br)o1	·	45*	·	·	·	·
C#CCN(C)Cc1ccc(O)c2ncccc12	·	110*	·	·	·	·
Cn1cccc(C(=O)Nc2ccccc2Cc2nc(-c3cccs3)no2)c1=O	·	9	·	·	·	·
O=[N+]([O-])c1c(C(Cl)Cl)nn(-c2ccccc2)c1N1CCCC1	10	50*	2	3	2	-1
COc1ccc(S(=O)(=O)NCC(c2cccn2C)N2CCCC2)cc1F (stereo not drawn)	·	13	·	·	·	·
CC(C)c1ccc2nc(NC(=O)C3CCN(S(C)(=O)=O)CC3)sc2c1	·	1	·	·	·	·
CCCCC(O)=C1C(=O)CC(C)(C)CC1=Nc1ccc(OC)cc1	·	-8	·	·	·	·
CCOc1ccccc1CN1CCNC(=O)C1CC(=O)NC1CCCCC1 (stereo not drawn)	51*	-7	-3	-6	-7	0
SMILES	DUSP3 inh	PriA SSB inh	TcdB GH inh	CCHF vOTU inh	SARS 3CLpro inh	Vc quorum ag
Cc1ccc(Nc2cc(C)nc3c(C)c(C)cc([N+](=O)[O-])c23)cc1	·	66*	·	·	·	·
COc1cccc(OCCNC(=O)c2ccc(F)cc2)c1	·	20	·	·	·	·
CC1(C)CC(=O)C(C=Nc2ccc(F)c(F)c2)=C(O)C1	·	-14	·	·	·	·
COc1ccc(OC)c(NC(=O)C2=C(C)Nc3ncnn3C2c2cccs2)c1 (stereo not drawn)	21	4	·	3	-5	+
COc1cccc(CNc2cccc3cccnc23)c1O	-6	85	·	9	1	i
Cc1cc(NC(=O)[C@H](C)Oc2ccccc2)n(-c2nc(-c3cccs3)cs2)n1	·	-7	·	·	·	·
CCOc1ccc(/C=N/NC(=O)CN2CCCCC2)cc1OCC	54*	·	2	-3	-3	i
O=C(c1ccccc1F)N1CCN(c2ccc(-c3ccc4c(c3)OCO4)nn2)CC1	·	-7	·	·	·	·
O=C1COc2ccc(C(=O)COC(=O)CNS(=O)(=O)c3cccc(F)c3)cc2N1	·	3	12*	0	·	0
CCN1/C(=C2\OC(=S)N(C)C2=O)C=Cc2ccccc21	-5	2	11*	-11	-1	-1
O=C(CSc1ccc2nnc(-c3ccccn3)n2n1)NCc1ccco1	12	82*	-2	10	-3	0
CCN1CCN(S(=O)(=O)c2ccc3[nH]c(=O)oc3c2)CC1	4	2	19*	-4	-2	0
O=C(COc1ccc2ccccc2c1)N[C@@H](C(=O)O)c1ccc(O)cc1	24	40*	1	1	-2	-8
COc1ccc(C(=O)NCc2cnn(C)c2C)cc1OC1CCN(C(C)C)CC1	54*	-9	2	8	-1	-2
CCOc1ccc2nc(NC(=O)COc3cccc4c3OC(C)(C)C4)sc2c1	·	4	·	·	·	·
COc1ccc(/C=C/C(=O)NC(=S)Nc2ccccn2)cc1	2	38*	0	0	6	1
O=C(c1ccsc1)N1CCCCC(c2ccc(Cl)cc2)C1 (stereo not drawn)	·	-7	·	·	·	·
Cc1cc(N/N=C/c2ccc(O)cc2O)nc(N2CCOCC2)n1	9	·	15*	14	0	0
Cc1cc(=O)oc2c3c(cc(OCC(=O)NCCCn4ccnc4)c12)OC(C)(C)CC3	33	-8	0	-179	7	0
CCOc1ccc(-c2nc(C#N)c(N3CCCC3)o2)cc1	·	21	·	·	·	·
CCCC(=O)Nc1sc2c(c1C(=O)Nc1ccccn1)CCCC2	16	-8	12*	3	-1	0
Cc1cccc(-c2ccc3ncnc(NCc4cccs4)c3c2)c1	·	-11	1	-6	·	0
CCN(CCNC(=O)C1CCN(Cc2nc(-c3cccc(Cl)c3)oc2C)CC1)c1ccccc1	-8	33	·	3	-1	i
CSCc1ccc(C(=O)Nc2nc(-c3ccccn3)cs2)cc1	·	114*	·	·	·	·
CCCc1cc(=O)oc2c(C)c3occ(C)c3cc12	3	-32	·	-1	-6	23*

Screens deposited in PubChem BioAssay by several laboratories.
